A selection: hits, their analogues and other compounds. The true share with any hit is near 12%.
SARS PLP yeast = inhibitors of SARS-CoV papain-like protease in yeast; S. cerevisiae expressing SARS-CoV PLpro, growth rescue; Potency, µM (doses to about 32.9 µM), without a hit: at the highest dose activity, positive = growth rescue, hits mostly activators; hit rate 0.19% among 330,000; AID 485353; calls by dose curve; note: 0% is about no effect; nearly all actives have a fitted effect of over 55% in size
Sm TGR block = blocks Schistosoma mansoni thioredoxin glutathione reductase | Q962Y6 | purified TGR, DTNB reduction, TNB absorbance 405 nm | Potency, µM (highest dose often 114 µM), for inactives: at the top dose activity change, negative = inhibition, hits mostly inhibitors | hit rate 3% among 360,000 | AID 485364; note: % is set by controls: 0 for no effect and ±100 for the full control effect; nearly all actives have a fitted effect of over 60% in size
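Kinetic colorimetric format: TGR-catalysed, NADPH-driven DTNB reduction monitored via TNB absorbance. Enzyme dispensed at 20 nM; compound exposure 15 min at room temperature before reaction start.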
Pf growth 48h = inhibits P. falciparum growth in the first generation, 48 h; P. falciparum luciferase growth in erythrocytes, 48 h; Potency, µM (top dose mostly 28.7 µM), inactives show top-dose activity change, negative = inhibition, most hits filed as inhibitors; hit rate 5.9% among 310,000; note: % is set by controls: 0 for no effect and ±100 for the full control effect
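Luminescence readout; reporter = integrated firefly luciferase in P. falciparum. RBC culture at 2% hematocrit, 0.1% parasitemia final, 37 C/5% CO2; decreased signal taken as growth inhibition.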
Pf growth 96h = inhibits malaria parasite growth, 96 h | P. falciparum luciferase reporter growth, 96 h | Potency, µM (top dose mostly 28.7 µM), without a hit: at the top dose activity change, negative = inhibition, usual class: inhibitors | hit rate 6.9% among 320,000 | AID 504834; note: % is set by controls: 0 for no effect and ±100 for the full control effect
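Erythrocytes infected with luciferase-expressing P. falciparum were dispensed at 2% hematocrit and 0.05% parasitemia (final), then incubated with compounds 96 hours at 37 C in 5% CO2. Luminescence after detection reagent addition reported growth.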
An asterisk follows results filed as active. Unless noted, calls come from the whole dose curve; as a rule, active = well fitted curve in the direction sought with a large enough effect; inconclusive = small, poorly fitted or top-dose-only effect, or another doubt; inactive = no such curve, though single readings can be large; an effect the other way counts as inactive or inconclusive. Potency is the fitted concentration of half-maximal effect.

How did COc1ccc(OC)c(NC2=NC3(CCCCC3)N=C(N)N2)c1 do in these assays?
SARS PLP yeast: 2%; Sm TGR block: -8%; Pf growth 48h: inconclusive; Pf growth 96h: -17%

Results for CN(C)CCNC=C(C(=O)Nc1ccc(Cl)cc1Cl)C(=O)Nc1ccc(Cl)cc1Cl ?
SARS PLP yeast: -13%; Sm TGR block: 0%; Pf growth 48h: 3.3µM*; Pf growth 96h: 1.9µM*

Results for CC(C)(C)OC(=O)N1CCN(C(=O)c2[nH]cnc2C(=O)Nc2cccc(Cl)c2)CC1 ?
SARS PLP yeast: 1%; Sm TGR block: 2%; Pf growth 48h: 4.1µM*; Pf growth 96h: inconclusive

What do the screens show for `Cc1cc2cc(C(c3nnnn3C(C)(C)C)N(Cc3ccco3)CC3CCCO3)c(=O)[nH]c2cc1C` (stereo unspecified)?
SARS PLP yeast: 3%; Sm TGR block: inconclusive; Pf growth 48h: inconclusive; Pf growth 96h: inconclusive

How did O=C(Nc1ccc(F)cc1)C1CCCN(c2ncnc3c2nc2n3CCCCC2)C1 (stereo unspecified) do in these assays?
Sm TGR block: -1%

Results for Cc1ccc(CN2C(=O)N/C(=C/c3ccc(-c4ccc(C(=O)O)cc4)o3)C2=O)cc1 ?
SARS PLP yeast: -6%; Sm TGR block: inconclusive; Pf growth 48h: -23%; Pf growth 96h: -1%

Results for CNC(=S)N1N=C(c2ccc(OC)cc2)CC1c1ccccc1Cl (stereo unspecified) ?
SARS PLP yeast: -3%; Sm TGR block: -2%; Pf growth 48h: inconclusive; Pf growth 96h: inconclusive

Results for C=CC[C@H]1CC(C)=C[C@H](CC=C)N1 ?
SARS PLP yeast: 1%; Sm TGR block: -3%; Pf growth 48h: 0.93µM*; Pf growth 96h: inconclusive

How did Cc1ccc(Nc2ccc([N+](=O)[O-])nc2[N+](=O)[O-])cc1 do in these assays?
SARS PLP yeast: -6%; Sm TGR block: 45µM*; Pf growth 48h: inconclusive; Pf growth 96h: inconclusive

How did CCN(CC(=O)NCc1cccs1)C(=O)/C=C/c1cc(OC)c(OC)c(OC)c1 do in these assays?
SARS PLP yeast: 1%; Sm TGR block: -1%; Pf growth 48h: 13%; Pf growth 96h: 4%

Results for CC(C)(C)n1nnnc1C(c1ccc(Cl)cc1)N(Cc1cccnc1)Cc1ccco1 (stereo unspecified) ?
SARS PLP yeast: -14%; Sm TGR block: -23%; Pf growth 48h: inconclusive; Pf growth 96h: 24%

What do the screens show for `C#CCn1c(=NC(=O)c2ccc(S(=O)(=O)N3CCc4ccccc4C3)cc2)sc2cc(S(N)(=O)=O)ccc21`?
SARS PLP yeast: -8%; Sm TGR block: 0%; Pf growth 48h: inconclusive; Pf growth 96h: 5.2µM*

What do the screens show for `CCOc1ccc(NC(=O)CN(C)C(=O)c2cc(C)nc3ccccc23)cc1OCC`?
SARS PLP yeast: 0%; Sm TGR block: -2%; Pf growth 48h: 15µM*; Pf growth 96h: inconclusive

Results for c1ccc(CSc2ccc3nnc(-c4ccccn4)n3n2)cc1 ?
SARS PLP yeast: 4%; Sm TGR block: 0%; Pf growth 48h: inconclusive; Pf growth 96h: inconclusive

What do the screens show for `O=C(Cn1ccc2cc(S(=O)(=O)N3CCCCCC3)ccc21)NCc1ccccc1Cl`?
Sm TGR block: 2%

What do the screens show for `O=C(CCCCn1c(=O)c2ccccc2n(CC(=O)Nc2ccc(F)cc2)c1=O)NCc1ccco1`?
SARS PLP yeast: 4%; Sm TGR block: 1%; Pf growth 48h: 12µM*; Pf growth 96h: inconclusive

What do the screens show for `CCOc1ccc(CCNC(=O)CCc2cn(Cc3ccc(F)cc3)c3ccccc23)cc1`?
Sm TGR block: 1%

Results for OCCNc1nc2nonc2nc1NCCO ?
SARS PLP yeast: 2%; Sm TGR block: -7%; Pf growth 48h: 16%; Pf growth 96h: 32%

How did CN1CCN(c2ncc3c(n2)CCN(Cc2ccc(Br)s2)C3)CC1 do in these assays?
Sm TGR block: -3%

How did Cc1cc(C)cc(NC(=O)N2CCN(C/C=C/c3ccccc3)CC2)c1 do in these assays?
SARS PLP yeast: -1%; Sm TGR block: -7%; Pf growth 48h: -8%; Pf growth 96h: 2.9µM*

How did CC(=O)C(=Cc1ccc(O)cc1)C(C)=O do in these assays?
SARS PLP yeast: 0%; Sm TGR block: 45µM*; Pf growth 48h: 0%; Pf growth 96h: inconclusive

How did CC1CCN(c2nc3c(c(=O)[nH]c(=O)n3C)n2Cc2ccccc2Cl)CC1 do in these assays?
SARS PLP yeast: -12%; Sm TGR block: -16%; Pf growth 48h: -22%; Pf growth 96h: 9.3µM*

Bioassay records deposited in PubChem by National Center for Advancing Translational Sciences (NCATS).
